The list is not random: actives were taken first. Their share in the collection is about 6.5%.
HT1080 IDH1KD tx = qHTS for induction of synthetic lethality in tumor cells producing 2HG: qHTS for the HT-1080-IDH1KD cell line; HT-1080 IDH1 knockdown viability, ATP luminescence, 48 h; Potency, µM (series often up to 46.1 µM), inactives show at the top dose activity, negative = toxicity, most hits filed as cytotoxic; 360,000 tested, 2% active;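 further: potency means the concentration at half of the fitted maximal effect; 0% = DMSO wells and -100% = cell-free medium wells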
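Assay cells: HT-1080 with IDH1 knockdown, 750 per well, RPMI/5% FBS. Exposure: 48 h at 37 °C following 2 h pre-incubation. Read: CellTiter-Glo luminescence; fitted concentration-response, curve class assigned.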
Giardia killer = Small Molecules that selectively kill Giardia lamblia: qHTS. Giardia lamblia trophozoite viability. activity change, % at 7.66 µM, hits read low. 340,000 tested, 0.15% active. AID 540267, 2011; in the data active means activity change below about -80%; inconclusive means between about -30% and that limit;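 further: parasites exposed to compound for two days anaerobically before the ATP read; on the % scale 0 is the no-effect control and ±100 the full control effect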
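Trophozoites 100 cells/well + cpd; 48 hrs, 37 deg C, anaerobic. ATPLite 1-Step added, 15-30 min RT, luminescence read (ATP-based viability).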
HepG2 tox = qHTS for Inhibitors of TGF-b: Cytotox Counterscreen; 410,000 tested, 0.76% active; AID 588856, 2011; HepG2 CAGA-GFP viability, ATP luminescence, 18 h; Potency, µM (top dose mostly 46.1 µM), for the others: at the top dose activity change, negative = cytotoxicity, usual class: cytotoxic; further: potency means the concentration at half of the fitted maximal effect
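CellTiter-Glo luminescence gave cytotoxicity after 18 hours at 37 degrees C. The cells were HepG2 CAGA-GFP in 1% FBS DMEM, stimulated with 500 pg/mL TGF-beta after compound addition. %Activity was normalised to no-cell wells (complete cell-killing) and DMSO (no toxicity), and curves were fitted and classified.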
TGFb inhibitor = qHTS for Inhibitors of TGF-b | 410,000 tested, 1.2% active | HepG2 CAGA-GFP TGF-b/SMAD3 reporter, GFP fluorescence, 18 h; TGF-beta stimulated, 500 pg/mL final | Potency, µM (highest dose often 46.1 µM), for the others: at the top dose activity, negative = inhibition, most hits filed as inhibitors; further: potency means the concentration at half of the fitted maximal effect; on the % scale 0 is the no-effect control and ±100 the full control effect; nearly all actives have a fitted effect of over 65% in size
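Inhibition was scored as loss of TGF-beta-induced (500 pg/mL final, 18 hours, 37 degrees C) GFP in HEPG2 cells carrying a CAGA-GFP reporter, in DMEM with 1% FBS. Well GFP was summed per cell; Activity was normalised to unstimulated and stimulated DMSO wells, then concentration-response fitting.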
HT1080-NT tox = qHTS for induction of synthetic lethality in tumor cells producing 2HG: qHTS for the HT-1080-NT fibrosarcoma cell line; HT-1080-NT fibrosarcoma viability, CellTiter-Glo ATP luminescence, 48 h; Potency, µM (doses to about 46.1 µM), without a hit: top-dose activity, negative = less viability, most hits filed as cytotoxic; 360,000 tested, 1.6% active; AID 686970, 2013;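 further: NT is the 2HG producing partner of a matched IDH1 knockdown line; potency means the concentration at half of the fitted maximal effect; 0% = DMSO-treated cells and -100% = media-only wells without cells; nearly all actives have a fitted effect of over 55% in size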
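Viability by CellTiter-Glo luminescence after 48 h compound exposure at 37C of HT-1080-NT cells (750/well, RPMI, 5% FBS). % activity scaled between DMSO wells and medium-only wells, then curve-fitted and categorized by curve class.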
IL1B secr inh = qHTS for Inhibitors of Inflammasome Signaling: IL-1-beta AlphaLISA Primary Screen | THP-1 LPS/ATP IL-1B secretion, AlphaLISA, 16 h; active compounds read low | activity change, % at 57.5 µM | 360,000 tested, 4.7% active; in the data active means activity change below about -50%; inconclusive means mostly about -30% to -49%; further: on the % scale 0 is the no-effect control and ±100 the full control effect
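THP-1 cells pretreated 1 hr with compounds (up to 57.5 uM final), then stimulated with LPS (250 ng/mL final) plus ATP (1.25 mM final); secreted IL-1B measured by AlphaLISA after 16 hr, decreased signal indicating inhibition.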
Numbers without * were called inactive; ? = inconclusive; · = no result shown. Unless noted, the call rests on the fitted dose curve; in most records, active means well fitted curve in the direction sought with a large enough effect; inconclusive means small, poorly fitted or top-dose-only effect, or another doubt; inactive means no such curve, though single readings can be large; an effect the other way counts as inactive or inconclusive.

SMILES	HT1080 IDH1KD tx	Giardia killer	HepG2 tox	TGFb inhibitor	HT1080-NT tox	IL1B secr inh
O=C(CCN=C1NS(=O)(=O)c2ccccc21)OCC(=O)c1ccccc1Cl	10%	8	1%	-5%	10%	-7
Cc1ccc(-n2[nH]c(C)c(C=Nc3ccc(S(=O)(=O)Nc4nccs4)cc3)c2=O)cc1C	?	-15	-85%	9%	?	23
c1ccc(CNc2nc(NCc3cccs3)nc3ccsc23)cc1	?	·	-48%	?	?	-57*
CC(C)CCN(C(=O)c1csnn1)C(C(=O)NC1CCCCC1)c1ccc(F)cc1 (configuration not stated)	-8%	5	-10%	-30%	-29%	-57*
CC(C)N1CCN(c2ccncc2S(=O)(=O)N2CCN(C)CC2)CC1	-4%	·	-14%	-1%	0%	-23
Cc1ccc2nc(SCC(=O)Nc3ccc(F)c([N+](=O)[O-])c3)[nH]c2c1	-22%	-4	-14%	?	-6%	-64*
Cc1ccc2nsnc2c1NC(=O)c1ccc([N+](=O)[O-])o1	?	-85*	-24%	?	-14%	-92*
CC(Oc1ccc(Cl)cc1)C(=O)Nc1sccc1C(N)=O (configuration not stated)	-10%	15	0%	?	-15%	-62*
Cc1cc(C)c(-n2c(SCc3nc4ccccc4s3)n[nH]c2=O)c(C)c1	-21%	-17	-20%	?	-28%	-95*
Cc1nn(-c2nnc(NC3CCCCC3)nn2)c(C)c1Br	6%	14	-21%	4%	10%	-75*
COc1cccc(/C=N/NC(=O)c2cc3c(OC)cccc3[nH]2)c1OC	15%	-13	-44%	?	4%	-20
Cc1ccc2nc(N3CCC(C(=O)O)CC3)nc(-c3ccccc3)c2c1	3%	-7	4%	0%	-4%	2
COc1ccccc1C1=NNC(=Nc2cccc(S(=O)(=O)N(C)C)c2)SC1	?	11	-4%	4%	?	-72*
Cc1ccc(C(=O)NCC(=O)OCC(=O)NCC(F)(F)F)cc1	17%	-4	-16%	3%	14%	-7
O=C(C[n+]1cc(Br)cc2ccccc21)c1ccc(Br)cc1	-17%	7	-76%	?	-14%	-66*
Cc1ccc(-n2nnnc2-c2ccccc2Br)cc1	-9%	-18	-12%	-3%	5%	-5
Cc1cccc(-n2c(O)c(/C=N/NC(=O)c3ccccc3Cl)c3ccccc3c2=O)n1	?	13	-1%	14%	-23%	38
Cc1ccc(/C=C/C(=O)C2C(=O)c3ccccc3C2=O)cc1	-2%	-86*	-30%	-1%	-24%	12
COC(=O)Cc1csc(Nc2ccccc2Cl)n1	?	-8	-24%	-33%	23%	1
C=CCn1c(Cc2c(C)[nH]c3ccccc23)nnc1SCC(=O)NCc1ccc(F)cc1	1%	14	-1%	9%	-5%	-10
CC(=O)NCCNC(=O)CCCn1c(=O)[nH]c2ccsc2c1=O	·	·	3%	1%	·	·

Bioassay records from PubChem BioAssay.
